A selection: hits, their analogues and other compounds. The true share with any hit is near 1.8%.
CendR NRP1 mod = alters CendR peptide binding to human NRP-1 | inhibition, % at 25 µM | FAM-RPARPAR peptide binding to NRP-1, fluorescence polarization | hit rate 0.85% among 360,000 | AID 602438 | O14786;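 active means inhibition or corrected inhibition above about 18%, plus a signal ratio from 0.5 to 1.5, limit read from the data, passing the limit was not always enough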
Target sequence (O14786 whole entry, looked up): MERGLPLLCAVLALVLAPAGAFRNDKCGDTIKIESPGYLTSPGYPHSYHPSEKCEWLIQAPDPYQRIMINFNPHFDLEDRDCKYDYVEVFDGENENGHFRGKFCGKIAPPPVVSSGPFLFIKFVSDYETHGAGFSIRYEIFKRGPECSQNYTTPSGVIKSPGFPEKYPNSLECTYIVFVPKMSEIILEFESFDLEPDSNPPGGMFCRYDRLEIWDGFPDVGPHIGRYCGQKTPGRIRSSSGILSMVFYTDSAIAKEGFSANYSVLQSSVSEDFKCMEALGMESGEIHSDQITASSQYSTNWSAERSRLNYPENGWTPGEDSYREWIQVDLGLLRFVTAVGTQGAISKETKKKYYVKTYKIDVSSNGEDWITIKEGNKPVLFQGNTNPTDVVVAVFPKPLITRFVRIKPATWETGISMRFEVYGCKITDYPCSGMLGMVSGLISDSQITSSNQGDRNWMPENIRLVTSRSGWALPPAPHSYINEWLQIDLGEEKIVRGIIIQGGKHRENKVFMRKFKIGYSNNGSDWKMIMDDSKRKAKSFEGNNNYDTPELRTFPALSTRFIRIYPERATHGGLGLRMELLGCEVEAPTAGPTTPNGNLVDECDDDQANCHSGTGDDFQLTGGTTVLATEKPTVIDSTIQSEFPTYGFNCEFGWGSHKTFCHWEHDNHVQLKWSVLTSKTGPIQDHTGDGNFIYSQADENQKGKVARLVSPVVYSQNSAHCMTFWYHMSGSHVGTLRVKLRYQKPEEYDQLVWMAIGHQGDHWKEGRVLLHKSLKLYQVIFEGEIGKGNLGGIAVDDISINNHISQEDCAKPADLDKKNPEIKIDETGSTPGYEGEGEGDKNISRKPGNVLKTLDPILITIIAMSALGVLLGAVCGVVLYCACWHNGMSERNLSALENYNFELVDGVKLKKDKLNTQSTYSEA
VLA-4 inh = inhibition in a human VLA-4 binding assay. P13612. VLA-4 expressing cells, ligand binding flow cytometry. inhibition, % (about 7 µM as worked out from the volumes in the protocol). hit rate 0.2% among 330,000. AID 2557; in the data active means inhibition above about 50%
APOBEC3A inh = blocks human APOBEC3A ssDNA deamination. P31941. inhibition, % at 20 µM. AID 493011. hit rate 0.41% among 330,000. recombinant A3A, FAM/TAMRA ssDNA deamination fluorescence;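 active means at least 40% inhibition at 20 µM here, with at most 30% in a related deaminase screen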
beta cell repl = induces beta-cell replication in MIN6 cells | hit rate 0.29% among 330,000 | MIN6 cells proliferation, ATPlite luminescence, 48 h; cells starved in 0.2% serum; 100% = growth in 10% serum | proliferation, % at 10 µM | AID 2380;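 active means compounds whose signal lies at least 3.5 SD above the mean of all wells on their plate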
A3G deaminase = inhibitors of human APOBEC3G DNA deaminase; recombinant A3G, ssDNA deamination FAM/TAMRA fluorescence; AID 493012; inhibition, % at 20 µM; Q9HC16; hit rate 0.28% among 330,000;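 active means inhibition of at least 40% at 20 µM, with no more than 30% in the related APOBEC3A deaminase screen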
Each line names hits and unclear results; the compound was inactive in the other large screens.

CC(=O)Nc1ccc(C2=CC(=O)C[C@H](c3ccc(Cl)cc3)C2)cc1	none
O=C1N/C(=C/c2cccn2-c2ccc(F)cc2)C(=O)N1Cc1ccccc1F	CendR NRP1 mod 43
COC(=O)c1sc(NC(=O)COc2cccnc2[N+](=O)[O-])c(C(=O)OC)c1C	none
CC1c2cc3c(cc2CCN1C(=O)c1cccc(Cl)c1)OCCCO3 (centres undefined)	none
O=C(O)c1cc(S(=O)(=O)NC23CC4CC(CC(C4)C2)C3)ccc1Cl	none
Cc1nc(NCc2ccco2)c2cn[nH]c2n1	CendR NRP1 mod 28 (no result: VLA-4 inh, APOBEC3A inh, beta cell repl, A3G deaminase)
CC1CCC(NC(=O)CSc2nncn2C)CC1 (centres undefined)	CendR NRP1 mod 23
COc1ccccc1NC(=O)c1ccc[n+]([O-])c1	none
O=C(C[C@H]1C/C=C\C[C@H](Cc2ccc(F)cc2)C(=O)O[C@@H](c2ccccc2)CNC1=O)NCCO	CendR NRP1 mod 21.7
O=C1C(Cl)=C(NS(=O)(=O)c2ccc([N+](=O)[O-])cc2)C(=O)c2ccccc21	CendR NRP1 mod 25.8
CCN1C(=O)C(=O)N(CC(=O)Nc2ccccc2OC(F)F)C1=O	none
CCOC(=O)c1ccc2c(c1)[nH]c(=S)n2CC	none
CCOC(=O)Cc1csc(NC(=O)CSc2ncnc3c2cnn3-c2ccccc2Cl)n1	CendR NRP1 mod 21 (no result: VLA-4 inh, APOBEC3A inh, beta cell repl, A3G deaminase)
COc1cccc(CN(C)S(=O)(=O)c2ccc3c(c2)OCCO3)c1	CendR NRP1 mod 19 (no result: VLA-4 inh)
COCCN(C(=O)COC(=O)COc1ccc(Cl)c(C)c1)c1c(N)n(Cc2ccccc2)c(=O)[nH]c1=O	none
OC(c1ccccc1)(c1nc(/C=C/c2ccc(C(F)(F)F)cc2)cs1)C(F)(F)F (centres undefined)	none (no result: VLA-4 inh, APOBEC3A inh, beta cell repl, A3G deaminase)
CCn1c(-c2nn(C)c(C)c2Cl)n[nH]c1=S	none
O=C(NC(=S)N(CCO)Cc1ccccc1)c1cc(Br)ccc1Cl	none
O=C(NCC1CCCO1)c1nn2c(C(F)(F)F)cc(-c3cc(Br)cs3)nc2c1Br (centres undefined)	CendR NRP1 mod 35.0
O=C(NCc1ccccc1)c1cccc(NC(=O)c2ccccc2)c1	none (no result: VLA-4 inh, APOBEC3A inh, beta cell repl, A3G deaminase)
Cc1ccc(NC(=S)Nc2cccc3ccccc23)cc1	CendR NRP1 mod 28.5
COc1ccc(C(=O)C2CCCN(C(=O)c3c4c(nn3C)CCCC4)C2)cc1F (centres undefined)	none
Cc1nc(SCC(=O)N2CCN(C(=O)c3cccs3)CC2)c2c(C)c(C)sc2n1	none (no result: VLA-4 inh)
O=C1c2ccccc2NC(c2ccco2)N1/N=C/c1ccco1 (centres undefined)	CendR NRP1 mod 18
CC(C)Cn1cnc2c1c(=O)n(CC(=O)NC(=O)NC(C)(C)C)c(=O)n2Cc1ccccc1	CendR NRP1 mod 18
Cc1cccc(N/C=C(\[N+](=O)[O-])S(=O)(=O)c2ccccc2)c1C	none
Cc1ccc(NC(=O)CCNC(=O)c2ccc([N+](=O)[O-])cc2)cc1S(=O)(=O)N(C)C	CendR NRP1 mod 39
O=C(O)CCNc1ccc(NCCC(=O)O)c2c1C(=O)c1ccccc1C2=O	CendR NRP1 mod 46
COc1ccccc1N1CCN(C(=O)C(=O)c2c[nH]c3ccccc23)CC1	none
CSc1ccc(-c2cc3c(c4c2ccn4C)C2CCC3C2)cc1 (centres undefined)	CendR NRP1 mod 25.2 (no result: VLA-4 inh, APOBEC3A inh, beta cell repl, A3G deaminase)
O=C(NC1CC1)c1cccc(NC(=O)c2cc(S(=O)(=O)N3CCOCC3)ccc2Cl)c1	none (no result: VLA-4 inh)
O=C(Nc1ccccc1C(=O)N1CCOCC1)c1cc2ccccc2o1	CendR NRP1 mod 22
NC(=O)C1CCN(c2nc(-c3ccccc3Br)cs2)CC1	none (no result: CendR NRP1 mod)
CCCCN(C(=O)c1cc2c(s1)CCCCC2)c1c(N)n(CC(C)C)c(=O)[nH]c1=O	none (no result: VLA-4 inh)
C=CCOc1ccc(CNC(C)(C)C)cc1OC	CendR NRP1 mod 24
Cc1nc(N2CCN(C(=O)c3ccco3)CC2)nc2c1C(=O)CC(C)C2 (centres undefined)	none
O=C(COC(=O)C1=COCCO1)Nc1ccccc1	none
CCOc1ccccc1N(CC(=O)NCCSc1ccccn1)S(=O)(=O)c1ccccc1	none
COCCCNC(=O)CN(Cc1ccccc1)S(=O)(=O)c1ccccc1	none
CCOC(=O)c1[nH]c2c(c1C)C(=O)CC(c1ccco1)C2 (centres undefined)	none
Cc1cc(CN(C)C(=O)CC2C(=O)NCCN2Cc2c(F)cccc2Cl)on1 (centres undefined)	none
Cc1cccc(C(=O)NC2CCN(C(=S)NCc3ccco3)CC2)c1	none
Cc1ccc(NC(=O)CCC(=O)N2CCN(S(=O)(=O)c3ccc(C)cc3)CC2)cc1	CendR NRP1 mod 44.7
c1cncc(-c2ccc3ncnc(NCc4ccc5c(c4)OCO5)c3c2)c1	none
CC(=O)c1ccc(OC(=O)CN2C(=O)c3ccccc3C2=O)cc1	none
CCn1nc([N+](=O)[O-])c(C(C#N)c2nc3cc(C(F)(F)F)ccc3s2)c(Cl)c1=O (centres undefined)	CendR NRP1 mod 26
Cc1ccc(NC2CCCN(C(=O)c3ccc4nccnc4c3)C2)cc1C (centres undefined)	CendR NRP1 mod 43
Cc1sc2ccccc2c1CNC[C@H]1O[C@@H](n2cnc(C(N)=O)n2)[C@H](O)[C@@H]1O	none (no result: VLA-4 inh, APOBEC3A inh, beta cell repl, A3G deaminase)
Cc1ccc(S(=O)(=O)NC(CN2CCOCC2)=NCCNS(=O)(=O)c2ccccc2)cc1	CendR NRP1 mod 36
NC(=O)C1CCN(c2nc(-c3ccccc3F)cs2)CC1	CendR NRP1 mod 25
CC(C)(C)OC(=O)N1CCC(C(=O)Nc2cccc(C(=O)N3CCCCC3)c2)CC1	none (no result: VLA-4 inh, APOBEC3A inh, beta cell repl, A3G deaminase)
CC(C)(CO)Cc1cc(C(C)(C)C)c(O)c(C(C)(C)C)c1	CendR NRP1 mod 17
CC(C)(C)C(=O)COC(=O)c1cc(-c2ccncc2)nc2ccccc12	CendR NRP1 mod 27.2
COc1ccc(N2CCN(C(=O)c3cn(C)c(=O)c4c3c3ccccc3n4C)CC2)cc1	none
Cc1ccc(-n2c(C)cc(C(=O)CN3CCOCC3)c2C)cc1	none
COc1ccc(N(CC(=O)NCCSC2CCCCC2)S(=O)(=O)c2ccccc2)c(OC)c1	none
O=C(O)C[C@H]1c2cc(F)ccc2S(=O)(=O)N1C1CCCCC1	CendR NRP1 mod 25.1
Cc1ccc(SCC(=O)OC(C)C(=O)Nc2ccc(S(N)(=O)=O)cc2)cc1C (centres undefined)	CendR NRP1 mod 44
COc1cc(O)c(C(CC(=O)N2CCOCC2)c2ccc3c(c2)OCO3)c(OC)c1 (centres undefined)	CendR NRP1 mod 28
C[C@@H](C(=O)Nc1ccc(SC(F)F)cc1)N1C(=O)C2CCCCC2C1=O (some centres undefined)	CendR NRP1 mod 22
CN(C)C(=O)CCc1ccc2c3c([nH]c2c1)[C@]1(CCC2CCCC2)[C@@H](C(=O)N2CCOCC2)C[C@H](CC(=O)NCCc2ccccn2)C(=O)N1CC3	none (no result: VLA-4 inh, beta cell repl)
Cc1cc[n+](-c2[nH]c(=O)sc2/C=N/NC([S-])=Nc2ccccc2)cc1	CendR NRP1 mod 55.0
Cn1c2ccccc2c2c(C(=O)N3CCN(c4ccccn4)CC3)cn(C3CCCC3)c(=O)c21	CendR NRP1 mod 38
N#Cc1ccccc1S(=O)(=O)N1CCN(C(=O)[C@H](Cc2ccccc2)NC(=O)c2ccco2)CC1	none
S=C(NCCCNC(=S)Nc1ccccc1)Nc1ccccc1	CendR NRP1 mod 48
Cc1ccnc(NC(c2ccccc2)c2ccc3cccnc3c2O)c1 (centres undefined)	CendR NRP1 mod 33 (no result: VLA-4 inh, APOBEC3A inh, beta cell repl, A3G deaminase)

Screening data (PubChem BioAssay)
